According to ChEMBL document CHEMBL4513216, “Probing the Open Global Health Chemical Diversity Library for Multistage-Active Starting Points for Next-Generation Antimalarials” (ACS Infect Dis, 2020):
Screen size: about 69,000 compounds; about 8,600 (12%) showed an effect of 50% or more. The entries come from a sample that favours strong results as a whole.

test system: Plasmodium berghei; assay: Screen against P. berghei liver stage (PbLuc), transformed with Luciferase, at 10uM; assay type: functional, HepG2; details: tested at 10 uM

SMILES | INHIBITION [%]
CC(C)c1cc(C(=O)N2CCCC2c2nc(-c3ccccc3)no2)[nH]n1 (centres undefined) | 55.5
Cc1cnn(CCNCC(O)COc2cc(Cl)ccc2Cl)c1 (centres undefined) | 50.3
O=C(CCC(=O)N1CCc2[nH]c3ccccc3c2C1)NCc1ccco1 | 1.41
CCN1CCN(c2ccc(CNC(=O)c3cnn(C)c3C)cn2)CC1 | -15.5
COc1cc(CNc2cc(-c3ccoc3C)nn2CCO)ccc1F | 38.3
Cc1nc(CN2CCN(C(=O)c3sccc3C3CC3)CC2)oc1C | 1.75
CCCOC(=O)N1CCCC(c2nnc(CN3CCOCC3)n2C)C1 (centres undefined) | 31.2
CNCc1cc(C)n(-c2ccccc2OC)c1C | 70.3
Cn1ncc2c(N3CCCC(C)(O)C3)nc(C(C)(C)C)nc21 (centres undefined) | 19.2
COc1ccc(-c2nc(C#N)c(N(C)C)o2)cc1S(=O)(=O)N1CCCC1 | -35.5
Cn1cnc(S(=O)(=O)N2C[C@H]3CC[C@@H](C2)N(Cc2cscn2)C3=O)c1 | 10.5
O=C(Cc1cccs1)NCc1ccnc(OC2CCOCC2)c1 | -32.8
NC(=O)CN1CCOCC(Cc2ccccc2)C1 (centres undefined) | -4.51
NC(=O)CN1CCC(C(=O)NCc2nc(-c3ccc(F)cc3)cs2)CC1 | 55.2
Cc1nnc2n1CCN(C(C(=O)N1CCCCC1)c1ccccc1)C2 (centres undefined) | 11.15
CCN(CC)CC1CN(Cc2ccc(C)s2)Cc2nccn2C1 (centres undefined) | -30.6
Cc1cc(C)c(C(=O)N2CCOC(c3cccs3)C2)c(=O)[nH]1 (centres undefined) | -18.6
COCC1c2nnn(C)c2CCN1C(=O)CCc1cccc(OC)c1 (centres undefined) | 52.1
Cc1ncncc1C(=O)NCCN1CCC(C)CC1 | -51.6
N#CCCCn1cnc2c(F)cc(Br)cc2c1=O | 46.4
CS(=O)(=O)c1ccc(Cl)c(C(=O)NCCC2=CCCCC2)c1 | -19.2
Cc1ncsc1C(=O)NCCN1CCCCCC1=O | 25.4
Cc1ncccc1Oc1ncnc(N2CCC3(CCCO3)CC2)c1C | -5.12
CC(=O)N(CCc1ccccc1)CC(=O)Nc1ccccc1C#N | 45.8
O=C(CCc1ccccc1F)NS(=O)(=O)c1ccc2c(c1)OCCO2 | 50.3

SMILES | INHIBITION [%]
CN1CC(=O)N(c2cccc(F)c2)CC12CCN(CCO)C2 (centres undefined) | 21.8
CCC(CN1CCCC1)NC(=O)Cc1c(C)[nH]c2c(C)cc(C)cc12 (centres undefined) | 41.2
COc1cc(-c2n[nH]c(CO)n2)cc(OC)c1OC | 17.1
CC(O)CN1CCN(C(=O)c2cc3ccccc3c(=O)[nH]2)CC1 (centres undefined) | -3.95
Cc1n[nH]c(C)c1-c1cc(-c2cccc(O)c2)nc(N)c1C#N | 57.6
Cc1cnccc1CN(C)C(=O)c1ccc(Cn2cnnn2)cc1 | 54.9
Cc1cnn(CC2CN(CCCS(C)(=O)=O)CCO2)c1 (centres undefined) | -12.1
COc1cccc([C@H]2CN(C(C)=O)[C@@H]3CCN(Cc4ccsc4)C[C@H]23)c1 | 63.4
O=C(NC[C@H]1OC[C@@H](NC2COC2)[C@@H]1O)C1CCCC1 | 29
Fc1ccc(-c2cnc(C3CCNCC3)cn2)cc1 | 37.85
c1ccc(CN2CCN(Cc3cscn3)CC2)cc1 | 19.4
Cc1cnc(N2C[C@@H]3[C@@H](C2)OCC(=O)N3CC(C)C)nc1 | 40.8
CC(C(=O)N1CCN(Cc2ccncc2)CC1)n1cncn1 (centres undefined) | 4.25
Cc1cccc(C)c1OCCNC(=O)NC(C)c1nncn1C (centres undefined) | 50.4
C[C@@H]1CN(C(=O)CCN2CCCC2)CC[C@@]1(O)C1CCC1 | 27.9
Cn1ccnc1CCC1CCCCN1Cc1cnc(N2CCCC2)nc1 (centres undefined) | -25
CC[C@H](C)[C@H](N)C(=O)Nc1nc(-c2cnc(N(C)CCO)nc2)cs1 | -37.5
CCCNc1cc(-c2c[nH]nc2C2CCN(C(=O)C3CCC3)C2)ccn1 (centres undefined) | 87.35
COCCCNC(=O)c1ccccc1S(C)(=O)=O | 18.4
Cc1cccc(CN2C(=O)CO[C@@H]3CN(CCO)C[C@H]32)c1 | -9.76
O=C(c1c[nH]cn1)N1CCCn2c(CN3CCCCC3)nnc2C1 | -56.3
COc1nccc(N2CC[C@@H](N3CCCCCC3)[C@H](O)C2)c1C#N | 42.1
Cc1nccn1CCN(C)c1nc(-c2cccnc2)nc2c1CCNC2 | -1.25
Cc1ccc(NC2CCN(C(=O)C(C(C)C)n3cncn3)CC2)nn1 (centres undefined) | 31.2
Cc1ccc(Cc2cnc(NC(=O)C3CNC(=O)N3)s2)cc1F (centres undefined) | 55.5

SMILES | INHIBITION [%]
c1ccc(O[C@@H]2CO[C@@]3(CCCN(CC4CCOCC4)C3)C2)nc1 | 32.2
NC(=O)CNC(c1ccccc1)c1ccc(OC(F)F)cc1 (centres undefined) | -11.9
Cc1cnc(CN2CCOC(Cn3nc(C)cc3C)C2)cn1 (centres undefined) | 32.9
CN(Cc1cccs1)C(=O)c1ccc(=O)n(C)c1 | 53.3
COc1ncc(-c2nccn2CCN(C)C)cn1 | -13.2
CNC(=O)c1nc2c(s1)CCN(C(=O)c1cccc(OC)c1)CC2 | -78
Cn1cnc(CNC(=O)c2ccccc2-n2cc(CN)cn2)c1 | -5.71
O=C1[C@H]2CN(CC3CC3)C[C@H]2CN1Cc1cccc(F)c1 | 39.8
O=C(NCC(CO)Cc1cccc(OC(F)(F)F)c1)c1cnccn1 (centres undefined) | 30.8
CCn1nc(CNC(=O)C2CCCN(C(=O)COC)C2)c2ccccc21 (centres undefined) | 10.5
COC(=O)c1cccc(CNC(=O)CCC(F)(F)F)c1 | 4.68
O=C(Cc1cn2ccsc2n1)N1CCCC(n2cccn2)C1 (centres undefined) | -1.12
Cc1cc(CN(C)C(C(=O)O)c2ccc(C(C)(C)C)cc2)on1 (centres undefined) | 58.4
CC(C)CCC(=O)Nc1ccc2oc(=O)n(CCN(C)C)c2c1 | -34.8
CNC(=O)[C@@]12CCO[C@@H]1CCN(S(=O)(=O)c1ccccc1F)C2 | 52
Cc1[nH]c2c(C)ccc(C)c2c1CC(=O)NCCCNc1cccnc1 | 36.7
CCS(=O)(=O)N1CCc2ccc(NC(=O)Nc3ccccc3C)cc21 | 34.5
Cc1cnc(-c2nc(NC3CCCC3)ncc2-c2onc(C)c2C)cn1 | -29.8
CN(C)C(=O)CN1C[C@H]2CN(Cc3cccc(F)c3)C(=O)[C@H]2C1 | 25.2
COc1nonc1NCn1nc(C)cc1C | 39.7
CN1CCCC(c2cccc(Cc3ccccc3Cl)n2)C1 (centres undefined) | 51.7
NC(=O)CN1CCC(c2cccc(Oc3ccccc3)n2)CC1 | -11.4
CCCC(=O)N1CCC(O)(Cn2c(CC)nc3ccccc3c2=O)CC1 | 41.5
Cc1nc2[nH]cnc(NCCN3CCOCC3)c-2n1 | 36.8
